The list is not random: actives were taken first. Their share in the collection is about 6.2%.
HCMV antiviral = human cytomegalovirus inhibition | activity change, negative = inhibition, % at 57.5 µM | AID 1259415 | HFF cells, HCMV-luciferase reporter, 72 h; active compounds read low | 410,000 tested, 4.5% active; in the data active = activity change below about -60%; inconclusive = no clear call, values can overlap the other calls; inactive = above about -39%
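Compounds were evaluated in HFFs infected with an HCMV luciferase reporter virus (MOI 1 PFU/cell). Luciferase in lysates collected 72 h post infection served as the replication measure.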
FMDV inh = antivirals against foot and mouth disease virus | FMDV antiviral cell-based qHTS | AID 1159524 | Potency, µM (series often up to 57.9 µM), actives largely listed as inhibitors | 410,000 tested, 1.2% active; calls by dose curve; tested in HEK293T cells; also: read-out not given here; nearly all actives have a fitted effect of over 45% in size
MARV entry inh = blocks Marburg virus binding to or entry into cells | Marburg virus pseudotyped entry inhibition, cell reporter | Potency, µM (titrated, usually from 37.8 µM), actives largely listed as inhibitors | 300,000 tested, 1.8% active | AID 540276; calls by dose curve; tested in HEK293 cells
Lassa entry inh = inhibitors of Lassa virus binding or cell entry. Lassa virus pseudotype entry inhibition, cell reporter. Potency, µM (doses to about 37.9 µM), hits mostly inhibitors. 300,000 tested, 1.2% active. AID 540256; calls by dose curve; tested in HEK293 cells; also: nearly all actives have a fitted effect of over 50% in size
A number is an active result; . = inactive; ? = inconclusive; / = no result shown; ! = repeats disagree.

SMILES | HCMV antiviral | FMDV inh | MARV entry inh | Lassa entry inh
COc1ccc2[nH]c(=O)c(CN(Cc3cccs3)S(=O)(=O)c3c(C)ccc4nsnc34)cc2c1 | -102.5 | . | ? | 13µM
O=C(N/N=C/c1ccc([N+](=O)[O-])o1)c1cc(-c2cccc(Br)c2)nc2ccccc12 | -70 | . | ? | ?
COc1ccc(Cn2cc(CN3CCc4onc(-c5ccccc5OC)c4C3=O)nn2)cc1 | . | . | / | /
CCS(=O)(=O)c1c([N+](=O)[O-])ncn1C | . | ? | . | .
Clc1nc(NCCc2ccccc2)c2cn[nH]c2n1 | -61.3 | ? | ? | ?
O=C(c1ccco1)N1CCN(C(=O)c2cccn3c(=O)c4c5c(sc4nc23)CCCC5)CC1 | . | . | / | /
COc1ccccc1CNC(=O)CCCCn1c(=O)c2ccccc2n(Cc2ccccc2F)c1=O | . | . | . | .
CC(C1OC(C)(C)C(O)C1O)C1CC[C@@]2(C)C3=CCC4C(C)(C)C(=O)CC[C@]4(C)C3CC[C@@]12C (stereo partly specified) | / | . | / | /
Cc1cccc(C)c1Nc1sc(C(=O)c2ccccc2)c(N)c1S(=O)(=O)c1ccccc1 | -61.6 | . | / | ?
O=C(Nc1cc(C(F)(F)F)ccc1Cl)c1cnn(-c2ccccc2)c1-n1cccc1 | . | 31.6µM | / | .
Cc1cc(-c2ccccc2)n2ncc(-c3ccccc3)c2n1 | -60 | . | 3.7µM | ?
O=C(NNc1ccccn1)C(c1ccccc1)c1ccccc1 | . | . | ? | .
CC1C(=O)C(C)(C)C(=O)OC1c1ccccc1 (stereo unspecified) | . | . | / | /
CC(=O)SC1CC2=CC(=O)CC[C@]2(C)C2CC[C@@]3(C)C(CC[C@@]34CCC(=O)O4)C12 (stereo partly specified) | / | / | . | ?
CCN(CC)CCCNC(=S)N1CCN(c2nc(-c3ccc(F)cc3)cs2)CC1 | -97 | ? | 10µM | ?
FC(F)(F)c1cccc(Nc2nc3nonc3nc2Nc2ccc(Cl)cc2)c1 | -98 | ? | ? | ?
COCCOC1CCN(Cc2cn(Cc3ccccc3)nc2-c2cc3ccccc3o2)CC1 | . | . | / | /
O=C(N[C@@H]1C/C=C\C[C@H](CC(=O)N(CCO)Cc2ccccc2)C(=O)N[C@@H](Cc2ccccc2)COC1=O)OCC1c2ccccc2-c2ccccc21 | -68.8 | . | / | /
O=C(CSc1nc2c([nH]c3ccccc32)c(=O)n1-c1ccccc1F)Nc1ccccc1C(F)(F)F | -88.9 | . | / | ?
COc1cccc(N2CCN(C(=O)C3CCCN(S(=O)(=O)c4cccc5nsnc45)C3)CC2)c1 (stereo unspecified) | . | . | ? | ?
Fc1ccc(CN2CCN(c3ncnc4scc(-c5ccc(F)cc5)c34)CC2)cc1 | -86 | ? | / | /
CC1CCN(S(=O)(=O)c2ccc(N3CCCCS3(=O)=O)cc2)CC1 | . | . | / | .
COCC(=O)Nc1cc(C(=O)N2CCN(C)C(c3ccccc3)C2)c2c(c1)nc(-c1ccncc1)n2C (stereo unspecified) | / | . | / | /
O=C1CC(C(=O)N2CCN(c3ccccc3Cl)CC2)CN1Cc1ccccc1 (stereo unspecified) | . | . | / | /
Cc1nc(-c2ccc(C)c(S(=O)(=O)N3CCC(C(=O)Nc4ccc(Cl)cc4)CC3)c2)no1 | -74.8 | . | / | ?
SMILES | HCMV antiviral | FMDV inh | MARV entry inh | Lassa entry inh
Cc1noc(C)c1S(=O)(=O)N1CCN(c2ccccc2)CC1 | . | . | / | /
CC1(C)c2ssc(=S)c2-c2ccccc2N1C(=O)CSC1=NCCS1 | . | ? | ? | .
COc1ccc(CCN2CCC(Nc3nc4ccccc4n3Cc3ccc(F)cc3)CC2)cc1 | / | . | 4.1µM | ?
COc1cc2c(cc1OC)C(c1ccc(-c3ccc(Cl)cc3Cl)o1)=NCC2 | ? | 14µM | 6.3µM | 14µM
Cc1ccc(S(=O)(=O)N(C)C)cc1NC(=S)Nc1ccc2cn[nH]c2c1 | -67 | . | . | .
O=C(NC(=S)Nc1ccc(CN2CCOCC2)cc1)c1ccc([N+](=O)[O-])cc1 | . | ? | / | /
O=C(Cc1ccc(NC(=O)C2CCCN(C(=O)c3ccccc3)C2)cc1)Nc1cccc(C(=O)N2CCCCC2)c1 (stereo unspecified) | . | / | / | /
COc1ccc(S(=O)(=O)N2CCC(Oc3ccc(-n4cnnn4)cc3)CC2)cc1 | . | . | . | .
O=C(CNC(=O)c1cccc(Br)c1)N/N=C/c1ccc[nH]1 | ? | . | 6.31µM | ?
Cc1ccc(NC(=O)Cn2c(=O)n(Cc3nc(C)no3)c(=O)c3cc4c(cc32)OCO4)c(Cl)c1 | . | . | / | .
S=c1[nH]c2nc(Cl)c(Cl)nc2[nH]1 | . | . | / | /
CC(C)(C)c1ccc(NC(=O)c2cc(C3CCCN(S(=O)(=O)c4cccc5cccnc45)C3)on2)cc1 (stereo unspecified) | -85.7 | ? | / | /
Cc1cc(-n2c(C)cc(C(=O)CSc3nnc4sc5ccccc5n34)c2C)no1 | . | / | . | .
O=C(Cc1ccc(F)cc1)Nc1ccccc1N1CCCC1 | . | . | / | /
CC(=O)NC(c1cc(Cl)c2cccnc2c1O)C1CC1 (stereo unspecified) | -97 | . | / | /
Cc1cc(C)c(C(=O)CSc2nc3ccccc3c(=O)[nH]2)cc1C | . | . | . | .
Cc1cc(-c2csc(N)n2)c(C)n1CCC(C)C | ? | 22µM | . | .
Cc1cccc(Cn2cccc2CNS(=O)(=O)c2ccc(C)c(C)c2)c1 | . | . | / | .
Cc1ccccc1CNC(=O)C1CCCN(c2nnc(C)c3c(C)n(-c4ccccc4)nc23)C1 (stereo unspecified) | -101 | . | / | /
COc1ccc(CNCCc2c(C)[nH]c3ccc(OC(F)(F)F)cc23)c(OC)c1 | -66 | . | 6.3µM | ?
Cc1ccc(NC(=O)C2CCCN(S(=O)(=O)c3cccc4nsnc34)C2)c(C)c1 (stereo unspecified) | . | . | . | .
COc1ccc(S(=O)(=O)N(CC(=O)NCC2CCCO2)Cc2ccccc2)cc1C (stereo unspecified) | -90 | . | . | ?
Cc1ccc(CNC(=O)c2nc(SCc3ccccc3C)ncc2Cl)cc1 | . | ? | . | .
COc1ccc(/C(O)=C2\C(=O)C(=O)N(CCCN(C)C)[C@H]2c2ccccc2)cc1OC | / | / | . | /
Cc1ccccc1-n1c(=O)n(CCc2ccccc2)c(=O)c2[nH]cnc21 | . | . | / | /
SMILES | HCMV antiviral | FMDV inh | MARV entry inh | Lassa entry inh
CC(=O)Nc1ccc(SCC(=O)c2cc(C)n(-c3ccccc3F)c2C)cc1 | -95 | ? | 6.5µM | ?
CCC(=O)N1CCN(c2ccc(Cl)cc2NC(=O)c2ccc([N+](=O)[O-])o2)CC1 | ? | ? | ? | .
CC1=C(c2ccccc2)C(=O)C(C)(C)CC1=O | . | / | / | /
NC(=S)N/N=C/c1ccc(-c2cccc([N+](=O)[O-])c2)o1 | . | . | . | .
C[C@H]1CCC[C@]2(C)C[C@H]3OC(=O)C(CN4CCCCCC4)[C@H]3C=C12 (stereo partly specified) | ? | 22.4µM | / | /
CCC(C)n1c(SCc2ccc([N+](=O)[O-])cc2)nc2ccsc2c1=O (stereo unspecified) | . | ? | 13µM | ?
C/C=C/[C@@H]1[C@@H](S(=O)(=O)c2ccccc2)CC(=O)N1Cc1ccccc1 | . | / | / | /
Cc1ccc(CNC(=O)c2ccc3c(c2)nc(C)n3-c2cccc(F)c2)cc1 | -77 | . | / | .
COC1=CC(=O)c2c(ccc3ncnc(N)c23)C1=O | -99 | 2.5µM | ? | ?
Cc1cc(C)nc(N/N=C/c2cc3c(cc2[N+](=O)[O-])OCO3)n1 | ? | . | ? | .
CCC(=O)N1CCCc2cc(S(=O)(=O)N3CCC(C(=O)Nc4ccc(F)c(F)c4)CC3)ccc21 | . | ? | / | .
Clc1cccc(Cl)c1C[n+]1cccc2ccccc21 | -81.3 | ? | ? | ?
CC(=O)c1ccc(OCC(O)CN2CCN(Cc3ccccc3)CC2)cc1 (stereo unspecified) | / | . | / | /

Source: PubChem (National Center for Advancing Translational Sciences (NCATS))
